Records with an inconclusive call do not appear. The source made the active and inactive calls. How the source made its calls, unless noted: active means hit-call score of the fitted dose curve at least 0.9, where 1 is the maximum; inactive means score below 0.9.
assay: CCTE_Harrill_HTTr_Apoptosis_MCF7: CCTE's 6-hour Apoptosis Assessment for the High-Throughput Transcriptomics (HTTr) Platform, in MCF-7 cells cultured in DMEM + 10% fetal bovine serum, Harrill Lab (AID 2284011)
Outline: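 Read-out: CellEvent Caspase 3/7 Green signal by high content imaging, gain-of-signal indicating apoptosis. MCF-7 cells, DMEM + 10% FBS, eight-point dilution series, 6 h exposure. Curves fitted bidirectionally relative to DMSO negative control.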

outcome, inactive:
COC(=O)CCCC(=O)OC
CCCCC(CC)CO (configuration not stated)
Cc1occc(=O)c1O
Oc1ccccc1O
CCCCc1nc2cccnc2n1Cc1ccc(-c2ccccc2-c2nnn[nH]2)cc1
CCc1nc(N)nc(N)c1-c1ccc(Cl)cc1
C=CCCCCCCCCCCCC
CCCCCCCCCCCCCCOS(=O)(=O)O
CO[C@@H]1COCC[C@@H]1N[C@@H]1CC[C@@](C(=O)N2CCc3ncc(C(F)(F)F)cc3C2)(C(C)C)C1
O=C1O[C@H]([C@H](O)CO)C(O)=C1O
CC(COCC(C)OC(=O)c1ccccc1)OC(=O)c1ccccc1 (configuration not stated)
CC(=O)CC(c1ccccc1)c1c(O)c2ccccc2oc1=O (configuration not stated)
CC(C)(O)c1ccc(CNC(=O)c2cccnc2Oc2ccc(F)cc2)cc1
CC(=O)O[C@]1(C(C)=O)CC[C@H]2[C@@H]3C=C(Cl)C4=CC(=O)[C@@H]5C[C@@H]5[C@]4(C)[C@H]3CC[C@@]21C
OCC(O)CO
CCCCCCCCCC[N+](C)(C)[O-]
O=NO
CCCC[C@H]1CN(CC2CCOCC2)C(=O)OC12CCN(C1(C)CCN(C(=O)c3c(C)ncnc3C)CC1)CC2
CC(=O)OC1CC(C)OC(C)O1 (configuration not stated)
C#CC(O)C(CC)CCCC (configuration not stated)
Nc1nc(Cl)nc2c1ncn2[C@H]1C[C@H](O)[C@@H](CO)O1
CCCCC(CC)COC(=O)CCCCCCCC(=O)OCC(CC)CCCC (configuration not stated)
O=C(NS(=O)(=O)/C=C/c1cccs1)c1ccc(F)cc1Br
CC(=O)OCC(COC(C)=O)OC(C)=O
CCCCOC(=O)CCCCC(=O)OCCCC
COc1ccc(C(=O)Nc2nc3ccccc3c(NCc3ccccc3)c2C#N)cc1
O=C(Oc1ccccc1)c1cccc(C(=O)Oc2ccccc2)c1
NCCOCCOCCN
CCCCCCC(C=O)=Cc1ccccc1

assay: CCTE_Harrill_HTTr_CellCount_MCF7: CCTE's Cell Proliferation Assessment for the High-Throughput Transcriptomics (HTTr) Platform, Harrill Lab (AID 2284012; active means hit-call score of the fitted dose curve at least 0.9, where 1 is the maximum;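 further: cells exposed to compound for six hours; intended direction is loss of nuclei count meaning fewer cells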)
Outline: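 MCF-7 cells were exposed for 6 h to an eight-point dilution series; Hoechst-labeled nuclei were counted by high content imaging. Curves were fitted bidirectionally against DMSO as negative control and baseline, with signal loss indicating reduced cell count.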

outcome, inactive:
CCc1nc(N)nc(N)c1-c1ccc(Cl)cc1
C=CCCCCCCCCCCCC
CC(=O)CC(c1ccccc1)c1c(O)c2ccccc2oc1=O (configuration not stated)
CC(=O)O[C@]1(C(C)=O)CC[C@H]2[C@@H]3C=C(Cl)C4=CC(=O)[C@@H]5C[C@@H]5[C@]4(C)[C@H]3CC[C@@]21C
CCCCCCCCCC[N+](C)(C)[O-]
O=NO
CCCC[C@H]1CN(CC2CCOCC2)C(=O)OC12CCN(C1(C)CCN(C(=O)c3c(C)ncnc3C)CC1)CC2
CC(=O)OC1CC(C)OC(C)O1 (configuration not stated)
C#CC(O)C(CC)CCCC (configuration not stated)
Nc1nc(Cl)nc2c1ncn2[C@H]1C[C@H](O)[C@@H](CO)O1
CCCCOC(=O)CCCCC(=O)OCCCC
O=C(Oc1ccccc1)c1cccc(C(=O)Oc2ccccc2)c1
CCCCCCC(C=O)=Cc1ccccc1

— PubChem BioAssay (EPA / NIEHS)
